Measurements from PubChem BioAssay (NCI).
The panel holds about 83,000 compounds, 20% with a hit somewhere; the sample as a whole holds those more often.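 Note: values are percent growth. 100 is the growth of untreated cells, values between 100 and 0 indicate rising inhibition; between -100 and 0 indicates cell death.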 Active and inactive are the calls of the source. Rule for the calls: active = growth percent below 10; inactive = the rest.

Assays:
Test in all cases: NCI-60 one-dose screen, 48 h (100 = growth as untreated, 0 = no growth, -100 = all killed)
Details in all cases: 10 µM unless noted
SK-MEL-2 melanoma = tested on: SK-MEL-2 melanoma
SN12C renal = tested on: SN12C renal
UO-31 renal = tested on: UO-31 renal
TK-10 renal = tested on: TK-10 renal
ACHN renal = tested on: ACHN renal
A498 renal = tested on: A498 renal
CCRF-CEM leukemia = tested on: CCRF-CEM leukemia
MOLT-4 leukemia = tested on: MOLT-4 leukemia
EKVX NSCLC = tested on: EKVX NSCLC
CAKI-1 renal = tested on: CAKI-1 renal

Measured: growth

N=C(N)c1ccc(-c2ccc(-c3cc(Cl)cc(Cl)c3)o2)nc1
active: SK-MEL-2 melanoma -71.8% | SN12C renal -79.9% | UO-31 renal -76.6% | TK-10 renal -88.5% | ACHN renal -90.6% | CCRF-CEM leukemia -37.9% | MOLT-4 leukemia -55.1%
inactive: A498 renal 61.8%

CCCCCCCCCCCCCC[N+](C)(C)CCCCCCCCCCCCCC
inactive: SK-MEL-2 melanoma 67.6% | SN12C renal 67.6% | UO-31 renal 78% | TK-10 renal 48.3% | ACHN renal 57.1% | A498 renal 102% | MOLT-4 leukemia 51.2%

Cc1cc2nc3c(=O)[nH]c(=O)nc-3n(CC=O)c2cc1C
inactive: EKVX NSCLC 95.6% | SN12C renal 97.7% | UO-31 renal 106% | TK-10 renal 111% | ACHN renal 105% | CAKI-1 renal 64.8% | A498 renal 116% | CCRF-CEM leukemia 160% | MOLT-4 leukemia 109%

Cc1nc2c(-c3cnc(N)nc3)nc(N3CCOCC3)nc2n1C(C)C
inactive: SN12C renal 12.8%
active: EKVX NSCLC 9.04% | UO-31 renal -12.1% | TK-10 renal -33% | ACHN renal 2.76% | CAKI-1 renal 0.604% | A498 renal -39.2% | MOLT-4 leukemia 6.75%

CCc1ccc2c(c1)N(CCO)C1=C(C(=O)OC1)C2c1cccc(Cl)c1 (centres undefined)
active: A498 renal -1.08%
inactive: EKVX NSCLC 43% | SN12C renal 38.7% | UO-31 renal 34.9% | TK-10 renal 49.9% | ACHN renal 42% | CAKI-1 renal 27.6% | CCRF-CEM leukemia 10.5% | MOLT-4 leukemia 17.6%

O=C1C(Cl)=C(N/N=c2/[nH][nH]/c(=N/NC3=C(Cl)C(=O)c4ccccc4C3=O)c3ccccc23)C(=O)c2ccccc21
inactive: SK-MEL-2 melanoma 96.4% | SN12C renal 56.4% | UO-31 renal 54.7% | TK-10 renal 130% | ACHN renal 61.9% | A498 renal 57% | CCRF-CEM leukemia 16.5% | MOLT-4 leukemia 11.4%

CCOc1cccc(/C=N/NC(=O)Cc2ccc(Nc3ccnc(C(F)(F)F)c3)cc2)c1O
inactive: EKVX NSCLC 20.4% | SN12C renal 43% | TK-10 renal 47.1% | CAKI-1 renal 36.8% | A498 renal 91.9% | MOLT-4 leukemia 40.6%
active: UO-31 renal 3.59% | ACHN renal 6.94% | CCRF-CEM leukemia -21.7%

CCc1ccc2c(c1)N(CCO)C1=C(C(=O)OC1)C2c1cccc(Br)c1 (centres undefined)
active: A498 renal 2.81%
inactive: EKVX NSCLC 47.4% | SN12C renal 53.5% | UO-31 renal 34% | TK-10 renal 45.4% | ACHN renal 47.4% | CAKI-1 renal 26.1% | CCRF-CEM leukemia 11.9% | MOLT-4 leukemia 19.3%

CS(=O)(=O)Nc1cc(-c2cc3ncc(C#N)c(Nc4ccc(Oc5ccccc5)c(Cl)c4)c3s2)cnc1Cl
inactive: EKVX NSCLC 58.1% | SN12C renal 45.7% | UO-31 renal 22.6% | TK-10 renal 45.4% | ACHN renal 39.2% | CAKI-1 renal 19.4% | CCRF-CEM leukemia 38.3% | MOLT-4 leukemia 36.9%
active: A498 renal -15.2%

Cc1cccc(C(=O)O)n1
inactive: EKVX NSCLC 93.9% | SN12C renal 102% | UO-31 renal 72.3% | TK-10 renal 109% | ACHN renal 102% | CAKI-1 renal 69.8% | A498 renal 116% | CCRF-CEM leukemia 146% | MOLT-4 leukemia 94.2%

Cc1ccc(NC(=O)c2nc(S(C)=O)oc2-c2ccc(F)cc2)cc1Nc1nccc(-c2cccnc2)n1 (centres undefined)
active: CCRF-CEM leukemia 2.57% | MOLT-4 leukemia 0.215%
inactive: EKVX NSCLC 73.8% | SN12C renal 38.7% | UO-31 renal 84.5% | TK-10 renal 130% | ACHN renal 31.5% | A498 renal 107%

Cc1cc(C)c([O-])c(CN(C)CCN(C)Cc2cc(C)cc(C)c2[O-])c1.O=C([O-])c1cccc(C(=O)[O-])n1.[Ti+4]
active: UO-31 renal -9.59% | TK-10 renal -20.6% | A498 renal -86.2% | CCRF-CEM leukemia -2.1% | MOLT-4 leukemia -5%
inactive: EKVX NSCLC 27.1% | SN12C renal 27.4% | ACHN renal 19.4%

Cc1cc(O)ccc1C1=NN(c2ccc(S(N)(=O)=O)cc2)C(=O)CC1
inactive: EKVX NSCLC 52.6% | SN12C renal 70.7% | UO-31 renal 65.4% | TK-10 renal 114% | ACHN renal 77.6% | CCRF-CEM leukemia 46.2%
active: A498 renal -2.97%

O=C(C(=O)c1cccnc1)c1cccnc1
inactive: EKVX NSCLC 110% | SN12C renal 107% | UO-31 renal 105% | TK-10 renal 158% | ACHN renal 110% | A498 renal 55.6% | CCRF-CEM leukemia 120%

COc1cccc(OCC(O)CN2CCN(c3ccccc3)CC2)c1 (centres undefined)
inactive: EKVX NSCLC 103% | SN12C renal 105% | UO-31 renal 96.3% | TK-10 renal 151% | ACHN renal 109% | A498 renal 90.6% | CCRF-CEM leukemia 121%

Cc1nc([C@H]2CC[C@H]3[C@@H]4CCC5=CC(=O)CC[C@]5(C)[C@H]4CC[C@]23C)cs1
inactive: EKVX NSCLC 42.2% | SN12C renal 84.1% | UO-31 renal 76.3% | TK-10 renal 103% | ACHN renal 68.6% | A498 renal 74.4% | CCRF-CEM leukemia 40.7%
